Source: PubChem BioAssay (NCI)
Compounds without any hit were thinned out: in the full panel of roughly 83,000, 20% have a hit.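 Each cell line was grown in a 96-well plate and treated with one concentration of compound for 48 hours. Values below 10 were considered active.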 Calls of active or inactive are those of the source.

What was measured:
Experiment in all cases: NCI-60 one-dose screen, 48 h (100 = growth as untreated, 0 = no growth, -100 = all killed)
Conditions in all cases: 10 µM unless noted
HCT-15 colon = test system: HCT-15 colon
HT29 colon = test system: HT29 colon
SNB-75 CNS = test system: SNB-75 CNS
SNB-19 CNS = test system: SNB-19 CNS
U251 CNS = test system: U251 CNS
PC-3 prostate = test system: PC-3 prostate
SK-MEL-5 melanoma = test system: SK-MEL-5 melanoma
UACC-62 melanoma = test system: UACC-62 melanoma
LOX IMVI melanoma = test system: LOX IMVI melanoma
SK-MEL-28 melanoma = test system: SK-MEL-28 melanoma

Measured: growth

CCN(CC)CCNC(=O)c1cn2ncnc(Oc3ccc(NC(=O)Nc4ccc(Cl)c(C(F)(F)F)c4)c(F)c3)c2c1C
active: HCT-15 colon -38.7% | HT29 colon -42.3% | SNB-75 CNS -7.89% | SNB-19 CNS -48% | U251 CNS -48.6% | PC-3 prostate 7.99% | SK-MEL-5 melanoma -20.3% | UACC-62 melanoma -46.2% | LOX IMVI melanoma -95.4% | SK-MEL-28 melanoma -86.6%

CCN(CC)CCOc1ccc(-c2c(-c3ccccc3)c(=O)oc3ccccc23)cc1
inactive: HCT-15 colon 72.2% | HT29 colon 51.7% | SNB-75 CNS 81.8% | SNB-19 CNS 90.7% | U251 CNS 85.5% | PC-3 prostate 64.9% | SK-MEL-5 melanoma 71.6% | UACC-62 melanoma 82.7% | LOX IMVI melanoma 81.3% | SK-MEL-28 melanoma 98.6%

CC1(C)CC2=C3C=C[C@@H]4[C@@]5(C)CCC(=O)C(C)(C)[C@@H]5CC[C@@]4(C)[C@]3(C)CC[C@@]2(C(=O)O)CC1=O
inactive: HCT-15 colon 57.2% | HT29 colon 50.4% | SNB-75 CNS 10% | SNB-19 CNS 96.5% | U251 CNS 61.2% | PC-3 prostate 74.3% | SK-MEL-5 melanoma 55.2% | UACC-62 melanoma 64% | LOX IMVI melanoma 87.2% | SK-MEL-28 melanoma 46.5%

Nc1ncnc2c1N=C(c1ccc(Cl)cc1)CC(c1ccc3c(c1)OCO3)N2 (stereo not given)
inactive: HCT-15 colon 98.6% | HT29 colon 91.7% | SNB-75 CNS 85.7% | SNB-19 CNS 86.4% | U251 CNS 92.8% | PC-3 prostate 85.2% | SK-MEL-5 melanoma 98% | UACC-62 melanoma 94.8% | LOX IMVI melanoma 96.5% | SK-MEL-28 melanoma 99.8%

O=C1/C(=C\c2cn(-c3ccccc3)nc2-c2ccc(-c3cccs3)cc2)CCc2ccccc21
inactive: HCT-15 colon 37.8% | HT29 colon 29.5% | SNB-75 CNS 45.8% | SNB-19 CNS 61% | U251 CNS 66.2% | PC-3 prostate 78.1% | SK-MEL-5 melanoma 66% | UACC-62 melanoma 47.7% | LOX IMVI melanoma 56.9% | SK-MEL-28 melanoma 68.8%

O=C1c2c(c3c4ccccc4[nH]c3c3ccc4ccccc4c23)C(=O)N1CCN1CCCCC1
inactive: HCT-15 colon 25% | HT29 colon 11.8% | SNB-75 CNS 52.6% | SNB-19 CNS 42.4% | U251 CNS 10.8% | PC-3 prostate 53.3% | SK-MEL-5 melanoma 55.4% | UACC-62 melanoma 42.8% | LOX IMVI melanoma 30.2% | SK-MEL-28 melanoma 98.1%

CCOC(=O)C1=NN(c2ccccc2)C(=O)/C1=C\N1C(=O)CC(=O)NC1=S
inactive: HCT-15 colon 105% | HT29 colon 99.7% | SNB-75 CNS 10.6% | SNB-19 CNS 97.4% | U251 CNS 91% | PC-3 prostate 96.4% | SK-MEL-5 melanoma 99.6% | UACC-62 melanoma 87.5% | LOX IMVI melanoma 93.7% | SK-MEL-28 melanoma 114%

c1ccc(CNc2c3ccccc3nc3ccccc23)cc1
inactive: HCT-15 colon 24.6% | HT29 colon 19% | SNB-75 CNS 64.4% | SNB-19 CNS 39.4% | U251 CNS 38.5% | PC-3 prostate 37.2% | SK-MEL-5 melanoma 63.1% | UACC-62 melanoma 61% | LOX IMVI melanoma 19.8% | SK-MEL-28 melanoma 85.5%

Oc1c(Cl)cc(Cl)c2ccc(Cn3cc(-c4cc(C(F)(F)F)cc(C(F)(F)F)c4)nn3)nc12
active: LOX IMVI melanoma -10.3%
inactive: HCT-15 colon 12.5% | HT29 colon 53.4% | SNB-75 CNS 62.3% | SNB-19 CNS 94% | U251 CNS 105% | PC-3 prostate 74.8% | SK-MEL-5 melanoma 92.6% | UACC-62 melanoma 64.8% | SK-MEL-28 melanoma 46%

CS(=O)(=O)C1=CN(CCO)C(=O)N2CCCN=C12
inactive: HCT-15 colon 107% | HT29 colon 107% | SNB-75 CNS 94.5% | SNB-19 CNS 99.2% | U251 CNS 103% | PC-3 prostate 98.8% | SK-MEL-5 melanoma 97.7% | UACC-62 melanoma 102% | LOX IMVI melanoma 101% | SK-MEL-28 melanoma 104%

C#CCOc1cccc(Nc2ncnc3ccc(NC(=O)CCl)cc23)c1
inactive: SNB-75 CNS 28%
active: HCT-15 colon -41.6% | HT29 colon -78.6% | SNB-19 CNS -23.7% | U251 CNS -60.7% | PC-3 prostate -59.3% | SK-MEL-5 melanoma -92.8% | UACC-62 melanoma -67.5% | LOX IMVI melanoma -75.4% | SK-MEL-28 melanoma -17.2%

Brc1c2c(c(Br)c3ccccc13)CCCC2
inactive: HCT-15 colon 112% | HT29 colon 85.2% | SNB-75 CNS 97.8% | SNB-19 CNS 96.4% | U251 CNS 91.2% | PC-3 prostate 93.6% | SK-MEL-5 melanoma 98.3% | UACC-62 melanoma 84.9% | LOX IMVI melanoma 100% | SK-MEL-28 melanoma 101%

CN(C)c1ccc(Nc2cc(-c3cccc(OC(F)(F)F)c3)nc3ccc(N4CCCC4)cc23)cc1
inactive: SNB-75 CNS 55% | SNB-19 CNS 66% | PC-3 prostate 18% | SK-MEL-5 melanoma 96.3% | UACC-62 melanoma 90.1%
active: HCT-15 colon -45.5% | HT29 colon -12.8% | U251 CNS -59.2% | LOX IMVI melanoma -73.7% | SK-MEL-28 melanoma -85.3%

Nc1nc2c([nH]1)c1[nH]c3ccccc3c1c1[nH]c3ccccc3c21
active: HT29 colon 3.16% | U251 CNS -6.57% | UACC-62 melanoma -31.9% | LOX IMVI melanoma 4.23% | SK-MEL-28 melanoma -77.5%
inactive: HCT-15 colon 51% | SNB-75 CNS 44.5% | SNB-19 CNS 62.4% | PC-3 prostate 34.9% | SK-MEL-5 melanoma 58.7%

CCn1c(=S)[nH]c2c(=O)n(C)c(=O)n(C)c21
inactive: HCT-15 colon 101% | HT29 colon 112% | SNB-75 CNS 96.2% | SNB-19 CNS 100% | U251 CNS 95.9% | PC-3 prostate 100% | SK-MEL-5 melanoma 106% | UACC-62 melanoma 116% | LOX IMVI melanoma 98.8% | SK-MEL-28 melanoma 109%

CCN1CCN(c2cc(C(=O)Nc3nc(-c4cc(OC)c(OC)c(OC)c4)cs3)cc(C(F)(F)F)c2)CC1
inactive: HCT-15 colon 36.4% | HT29 colon 18.3% | SNB-75 CNS 57% | SNB-19 CNS 80.7% | U251 CNS 60.9% | PC-3 prostate 57.1% | SK-MEL-5 melanoma 53.7% | UACC-62 melanoma 75.4% | LOX IMVI melanoma 38.6% | SK-MEL-28 melanoma 51.8%

Cc1c(-c2nc3ccc(F)cc3c(=O)[nH]2)c2ccccc2n1C
inactive: HCT-15 colon 22.9% | HT29 colon 10.7% | SNB-19 CNS 29.2% | U251 CNS 27.6% | PC-3 prostate 47.1% | SK-MEL-5 melanoma 36.2% | UACC-62 melanoma 19.6% | LOX IMVI melanoma 34.5% | SK-MEL-28 melanoma 52%
active: SNB-75 CNS -7.98%

CCOC(=O)C(=Cc1cccc(Cl)c1)C(=O)OCC
inactive: SNB-75 CNS 35.3% | SNB-19 CNS 51.5% | U251 CNS 26.6% | PC-3 prostate 25.2% | SK-MEL-5 melanoma 53.5%
active: HCT-15 colon -51.1% | HT29 colon -62.5% | UACC-62 melanoma -9.18% | LOX IMVI melanoma -65.1% | SK-MEL-28 melanoma -39%

CCNC(=O)c1[nH]cc(-c2ccccc2)c1-c1cc(OC)c2c(c1OC)OCO2
inactive: HCT-15 colon 103% | HT29 colon 112% | SNB-75 CNS 91.4% | SNB-19 CNS 98.6% | U251 CNS 103% | PC-3 prostate 93.1% | SK-MEL-5 melanoma 89.8% | UACC-62 melanoma 92.2% | LOX IMVI melanoma 95.1% | SK-MEL-28 melanoma 108%

CC1(c2ccccc2O)NN=C(/N=C/c2cccc([N+](=O)[O-])c2)N1C(Cc1c[nH]c2ccccc12)C(=O)O (stereo not given)
inactive: HCT-15 colon 98.7% | HT29 colon 102% | SNB-75 CNS 92.3% | SNB-19 CNS 96.9% | U251 CNS 96.1% | PC-3 prostate 76.9% | SK-MEL-5 melanoma 93% | UACC-62 melanoma 77.6% | LOX IMVI melanoma 90.5% | SK-MEL-28 melanoma 106%

O=C(Nn1c2c(sc1=NCc1ccccc1)C(=O)c1ccccc1C2=O)c1cc2ccc1CCc1ccc(cc1)CC2
inactive: HCT-15 colon 55.3% | HT29 colon 99.6% | SNB-75 CNS 33.9% | SNB-19 CNS 74.1% | U251 CNS 70.7% | PC-3 prostate 57.8% | SK-MEL-5 melanoma 51.3% | UACC-62 melanoma 66.4% | LOX IMVI melanoma 35.7% | SK-MEL-28 melanoma 91.4%

O=C1Nc2ccccc2[C@]12CC(c1ccccc1)=NN2
inactive: HCT-15 colon 31.6% | HT29 colon 15.8% | SNB-75 CNS 62.2% | SNB-19 CNS 52.7% | U251 CNS 38.9% | PC-3 prostate 38.5% | SK-MEL-5 melanoma 30.2% | UACC-62 melanoma 19.5% | LOX IMVI melanoma 40.2% | SK-MEL-28 melanoma 59.2%

CCOC(=O)c1ccc2[nH]c(O)c(C(=Nc3ccc(N(C)C(=O)CN4CCN(C)CC4)cc3)c3ccccc3)c2c1
inactive: UACC-62 melanoma 17%
active: HCT-15 colon -23.6% | HT29 colon -33.8% | SNB-75 CNS -99.2% | SNB-19 CNS 2.34% | U251 CNS -86.4% | PC-3 prostate 4.9% | SK-MEL-5 melanoma -94% | LOX IMVI melanoma -93.2% | SK-MEL-28 melanoma -11.9%

COC1=CC(c2ccc[nH]2)=N/C1=C\c1[nH]c(C)c(C(=O)OCc2ccccc2)c1C
inactive: SNB-19 CNS 18.5% | PC-3 prostate 10.4%
active: HCT-15 colon -35.4% | HT29 colon -19.4% | SNB-75 CNS -21.4% | U251 CNS -47% | SK-MEL-5 melanoma -99.5% | UACC-62 melanoma -52.6% | LOX IMVI melanoma -90.6% | SK-MEL-28 melanoma -59.4%

Nc1nc(=S)c2ncn(C3OC(COP(=O)(O)O)C(O)C3O)c2[nH]1 (stereo not given)
active: HCT-15 colon 9.49% | HT29 colon 7.19% | LOX IMVI melanoma 3.07%
inactive: SNB-75 CNS 47.8% | SNB-19 CNS 96.1% | U251 CNS 47.3% | PC-3 prostate 29.1% | SK-MEL-5 melanoma 69.5% | UACC-62 melanoma 14% | SK-MEL-28 melanoma 73.5%

O=C1/C(=C/c2cccs2)SC(=S)N1CCCN1CCOCC1
inactive: HCT-15 colon 83.6% | HT29 colon 103% | SNB-75 CNS 99% | SNB-19 CNS 92.5% | U251 CNS 94.8% | PC-3 prostate 75.5% | SK-MEL-5 melanoma 95.3% | UACC-62 melanoma 79.1% | LOX IMVI melanoma 89.1% | SK-MEL-28 melanoma 95.8%

O=C(Cc1ccccc1)Nc1nc(O)c(/C=C2\C(=O)C=Cc3ccccc32)s1
inactive: HCT-15 colon 100% | HT29 colon 111% | SNB-75 CNS 95.5% | SNB-19 CNS 92.3% | U251 CNS 101% | PC-3 prostate 92.4% | SK-MEL-5 melanoma 103% | UACC-62 melanoma 94.6% | LOX IMVI melanoma 97.6% | SK-MEL-28 melanoma 114%
